In PubChem BioAssay (Tox21) one finds Potency and outcome data, which are given here for seven compounds.

Experiment [1] in a line: qHTS assay to identify small molecule antagonists of the sonic hedgehog signaling (Shh) pathway (AID 1259369; calls by dose curve; note: nearly all actives have a fitted effect of over 45% in size; note: potency is the fitted concentration of half-maximal effect). Summed up:
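NIH/3T3 stable Gli1-Luc clone, 2,000 cells/well, 4hr settle; cpd + conditioned medium 24hr; Luc reagent 30min RT; luminescence.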
On the technique in general: Quantitative high-throughput screening tests each substance at several concentrations.

Experiment [2] can be described thus: qHTS assay to identify small molecule agonists of the androgen receptor (AR) signaling pathway in the presence of an antagonist - cell viability counter screen (AID 1259379). Note: nearly all actives have a fitted effect of over 25% in size. Note: potency is the fitted concentration of half-maximal effect. Summed up:
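MDA-kb2 viability measured by CellTiter-Fluor fluorescence in the same wells as the luciferase signal; nilutamide 3.0uM final; 15-point compound titration; 16 hr at 37C.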

Experiment [3] is described as follows: qHTS assay to identify small molecule agonists of the estrogen receptor beta (ER-beta) signaling pathway - cell viability counter screen (AID 1259380). Note: nearly all actives have a fitted effect of over 30% in size. Note: potency is the fitted concentration of half-maximal effect. A digest of the protocol: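 Measured: luminescence from CellTiter-Glo after 30 min at room temperature, added to wells already read for the LiveBLAzer FRET reporter (2 hr substrate); ER-beta-UAS-bla HEK293T cells had 16 hr compound treatment at 37C, 5% CO2.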

Experiment [4] concerns the target Androgen receptor (Homo sapiens) (UniProt P10275). As to the kind of experiment: qHTS assay to identify small molecule agonists of the androgen receptor (AR) signaling pathway in the presence of an antagonist (AID 1259381; calls by dose curve; note: nearly all actives have a fitted effect of over 15% in size). Summed up: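 Luminescent ONE-Glo read, 30min at room temperature, follows 16hr compound exposure (15 concentrations) of MDA-kb2 cells at 37C, 0% CO2, with nilutamide added at 3.0uM final.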

Experiment [5] in a line: qHTS assay to identify small molecule agonists or antagonists of the thyroid stimulating hormone receptor (TSHR) signaling pathway - wild type cell line counter screen (AID 1259384; calls by dose curve). A digest of the protocol:
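Wild-type HEK293 cells were plated 18 h at 37 C/5% CO2, pin-dosed with compound plus Ro20-1724 medium, held 30 min at room temperature, then given cAMP-d2 and anti-cAMP-cryptate; fluorescence was read after 1 h. Fifteen concentrations, triplicate.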

In experiment [6] the target is Thyrotropin receptor (Homo sapiens) (UniProt P16473). Put plainly: qHTS assay to identify small molecule antagonists of the thyroid stimulating hormone receptor (TSHR) signaling pathway (AID 1259385; calls by dose curve; note: nearly all actives have a fitted effect of over 20% in size; note: potency is the fitted concentration of half-maximal effect). Summed up: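 TSHR-HEK293 cells were plated and held 18 h at 37C/5% CO2, then given compound plus Ro20-1724 and stimulated with TSH at 1.5 ng/mL final. After 30 min at room temperature, cAMP was detected with cAMP-d2/anti-cAMP-cryptate (1 h) by fluorescence.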

A short description of experiment [7]: qHTS assay to identify small molecule agonists of the estrogen receptor alpha (ER-alpha) signaling pathway in the presence of an antagonist - cell viability counter screen (AID 1259386).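 Note: cells exposed to compounds for 22 h at 37 °C before the viability read; nearly all actives have a fitted effect of over 30% in size.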 Note: potency is the fitted concentration of half-maximal effect. A digest of the protocol:
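The test measures whether compounds kill ER-alpha reporter cells (VM7Luc4E2) under antagonist co-treatment (ICI-182,780, 10.0nM). Fluorescence from CellTiter-Fluor is read after a 22hr exposure.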

For experiment [8], the target named is Progesterone receptor (Homo sapiens) (UniProt P06401). As to the kind of experiment: qHTS assay to identify small molecule agonists of the progesterone receptor (PR) signaling pathway (AID 1346784; calls by dose curve; note: nearly all actives have a fitted effect of over 30% in size). A digest of the protocol: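 Compounds were tested for PR agonism in HEK 293T cells bearing a beta-lactamase gene under UAS control. Treatment lasted 16 hr at 37C; signal came from fluorescence of a FRET substrate.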

Experiment [9] in a line: qHTS assay to identify small molecule antagonists of the progesterone receptor (PR) signaling pathway - cell viability counter screen (AID 1346798). Note: nearly all actives have a fitted effect of over 50% in size. Note: potency is the fitted concentration of half-maximal effect. Summed up: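 Following a 4 hr attachment, PR-UAS-bla HEK293T cells in charcoal-stripped FBS medium were exposed to compounds with R5020 for 16 hr; CellTiter-Glo was added and luminescence read after 30 min at room temperature.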

The nature of experiment [10]: qHTS assay to identify small molecule agonists of the progesterone receptor (PR) signaling pathway - cell viability counter screen (AID 1346799; calls by dose curve; note: nearly all actives have a fitted effect of over 45% in size). A digest of the protocol: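 Here, 3,000 PR-UAS-bla HEK293T cells per well were treated with compounds for 16 hr after a 6 hr preincubation at 37C and 5% CO2; cell viability is the CellTiter-Glo luminescence signal.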
Experiment [11] in a line: qHTS assay to identify small molecule antagonists of the TGF-beta/Smad signaling pathway - cell viability counter screen (AID 1346824). Note: nearly all actives have a fitted effect of over 50% in size. Note: potency is the fitted concentration of half-maximal effect. A digest of the protocol: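 SBE-bla HEK 293T cells were plated overnight at 37 C, then given compounds in DMSO plus TGF-beta1 (added as 0.25 ng/mL solution) for 5 hr. After the bla read, CellTiter-Glo was added to the same wells and luminescence read after 30 min at room temperature.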

A short description of experiment [12]: qHTS assay to identify small molecule agonists of the TGF-beta/Smad signaling pathway - cell viability counter screen (AID 1346829). Note: nearly all actives have a fitted effect of over 45% in size. Note: potency is the fitted concentration of half-maximal effect. Summed up:
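Same-well cytotoxicity: CellTiter-Glo added after the 2 hr room-temperature beta-lactamase substrate step, luminescence measured 30 min later; cells had 5 hr of compound at 37 C.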

A short description of experiment [13]: qHTS assay to identify small molecule agonists of the TGF-beta/Smad signaling pathway (AID 1346859; active = well fitted activation curve with a large enough effect in the signal ratio in the repeat runs, not every such curve was filed as active; the % refers to the signal ratio; note: series mostly up to about 77 µM). A digest of the protocol: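 Each well held 4,000 SBE-bla HEK 293T cells incubated overnight before compound addition; 5 hr later the cleavable FRET substrate went on for 2 hr at room temperature, and fluorescence was read at two emissions.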
The nature of experiment [14]: qHTS assay to identify small molecule antagonists of the estrogen receptor beta (ER-beta) signaling pathway - cell viability counter screen (AID 1259382). Note: potency is the fitted concentration of half-maximal effect; nearly all actives have a fitted effect of over 55% in size. Summed up:
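Readout: luminescence, CellTiter-Glo, same wells as bla assay. System: ER-beta-UAS-bla GripTite HEK293T, 2% charcoal-stripped FBS. Exposure: compounds plus 1nM 17-beta-estradiol, 16 hr, 37C.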

The target in experiment [15] is Estrogen receptor (Homo sapiens) (UniProt P03372). Put plainly: qHTS assay to identify small molecule agonists of the estrogen receptor alpha (ER-alpha) signaling pathway in the presence of an antagonist (AID 1259383; calls by dose curve; note: nearly all actives have a fitted effect of over 15% in size; note: potency is the fitted concentration of half-maximal effect; for activation: top concentration of the series differs between compounds). A digest of the protocol: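 Quantitative HTS confirmation: compounds titrated at 15 concentrations onto estrogen-deprived VM7Luc4E2 cells carrying a four-ERE luciferase construct, with ICI-182,780 present at 10.0nM final. Signal is luminescence after 22hr exposure.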

Experiment [16] has as its target Progesterone receptor (Homo sapiens) (UniProt P06401). Put plainly: qHTS assay to identify small molecule antagonists of the progesterone receptor (PR) signaling pathway (AID 1346795; active = well fitted inhibition curve with a large enough effect in the signal ratio in the repeat runs, not every such curve was filed as active; the % refers to the signal ratio; note: potency is the fitted concentration of half-maximal effect). Summed up: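 In HEK293T cells bearing the PR-UAS-bla reporter, compound effects on promegestone-driven (1 nM) beta-lactamase expression are assessed after 16 hr using a fluorescent FRET substrate incubated 2 hr at room temperature.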

Experiment [17] concerns the target Thyrotropin-releasing hormone receptor (Homo sapiens) (UniProt P34981). As to the kind of experiment: qHTS assay to identify small molecule antagonists of the thyrotropin-releasing hormone receptor (TRHR) signaling pathway (AID 1346877; active = well fitted inhibition curve with a large enough effect in the repeat runs, not every such curve was filed as active; note: series mostly up to about 51 µM). A digest of the protocol: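 Overnight-plated (18 h, 37 °C) HEK293 cells expressing TRHR were dye-loaded 2 h, treated with compound, then stimulated with TRH at 1 nM final. Fluorescence intensity was captured every second for 3 min.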

The target is the same in experiment [18]. Put plainly: qHTS assay to identify small molecule agonists of the thyrotropin-releasing hormone receptor (TRHR) signaling pathway (AID 1346891; calls by dose curve; note: series mostly up to about 58 µM). A digest of the protocol:
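Screening of agonists relied on calcium signalling in HEK293 cells expressing human TRHR: dye loading 2 h at 37 °C preceded compound addition and a 3-min fluorescence time course.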

Values joined by “and” are separate entries in the source; they are usually repeats but may differ in a detail not shown here. Equal values may be shown once. Records with an inconclusive call do not appear. Active and inactive are the calls of the source. Unless noted, calls come from the whole dose curve; as a rule, active = well fitted curve in the direction sought with a large enough effect in the repeat runs; inconclusive = weak or mixed curves; inactive = no such curve, though single readings can be large; an effect the other way counts as inactive or inconclusive.

Chain of Thyrotropin receptor (Homo sapiens) (P16473 whole entry, looked up): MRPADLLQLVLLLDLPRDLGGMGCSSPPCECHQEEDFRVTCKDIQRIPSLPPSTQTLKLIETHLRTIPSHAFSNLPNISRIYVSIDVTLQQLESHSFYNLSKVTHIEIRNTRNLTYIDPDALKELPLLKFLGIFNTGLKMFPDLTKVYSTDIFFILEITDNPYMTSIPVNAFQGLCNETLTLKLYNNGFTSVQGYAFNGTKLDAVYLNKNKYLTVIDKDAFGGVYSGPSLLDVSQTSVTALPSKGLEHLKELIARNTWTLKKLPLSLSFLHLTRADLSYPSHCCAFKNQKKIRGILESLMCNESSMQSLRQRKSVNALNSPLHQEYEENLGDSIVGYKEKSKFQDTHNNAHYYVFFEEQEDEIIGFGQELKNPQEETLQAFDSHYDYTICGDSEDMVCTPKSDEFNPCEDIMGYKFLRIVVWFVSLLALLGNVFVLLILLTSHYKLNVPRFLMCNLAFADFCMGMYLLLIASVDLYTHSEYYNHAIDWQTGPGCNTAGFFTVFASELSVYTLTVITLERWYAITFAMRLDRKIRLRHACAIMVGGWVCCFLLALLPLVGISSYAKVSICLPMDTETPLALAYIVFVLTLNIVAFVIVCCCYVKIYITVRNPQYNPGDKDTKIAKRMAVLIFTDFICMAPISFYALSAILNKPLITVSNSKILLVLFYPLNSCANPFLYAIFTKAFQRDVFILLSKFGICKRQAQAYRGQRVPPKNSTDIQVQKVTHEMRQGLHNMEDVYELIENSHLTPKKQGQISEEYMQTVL
Chain of Thyrotropin-releasing hormone receptor (Homo sapiens) (P34981 whole entry, looked up): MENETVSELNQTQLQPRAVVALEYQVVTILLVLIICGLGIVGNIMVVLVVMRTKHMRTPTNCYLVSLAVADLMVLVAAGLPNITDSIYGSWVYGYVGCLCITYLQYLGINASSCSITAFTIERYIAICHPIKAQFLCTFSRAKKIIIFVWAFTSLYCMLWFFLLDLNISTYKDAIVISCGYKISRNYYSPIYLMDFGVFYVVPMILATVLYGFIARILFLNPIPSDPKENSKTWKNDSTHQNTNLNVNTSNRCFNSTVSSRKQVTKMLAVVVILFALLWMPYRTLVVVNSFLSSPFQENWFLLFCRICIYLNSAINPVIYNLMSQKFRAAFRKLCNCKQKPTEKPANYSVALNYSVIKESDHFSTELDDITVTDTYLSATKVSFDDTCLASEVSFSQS
Chain of Androgen receptor (Homo sapiens) (P10275 whole entry, looked up): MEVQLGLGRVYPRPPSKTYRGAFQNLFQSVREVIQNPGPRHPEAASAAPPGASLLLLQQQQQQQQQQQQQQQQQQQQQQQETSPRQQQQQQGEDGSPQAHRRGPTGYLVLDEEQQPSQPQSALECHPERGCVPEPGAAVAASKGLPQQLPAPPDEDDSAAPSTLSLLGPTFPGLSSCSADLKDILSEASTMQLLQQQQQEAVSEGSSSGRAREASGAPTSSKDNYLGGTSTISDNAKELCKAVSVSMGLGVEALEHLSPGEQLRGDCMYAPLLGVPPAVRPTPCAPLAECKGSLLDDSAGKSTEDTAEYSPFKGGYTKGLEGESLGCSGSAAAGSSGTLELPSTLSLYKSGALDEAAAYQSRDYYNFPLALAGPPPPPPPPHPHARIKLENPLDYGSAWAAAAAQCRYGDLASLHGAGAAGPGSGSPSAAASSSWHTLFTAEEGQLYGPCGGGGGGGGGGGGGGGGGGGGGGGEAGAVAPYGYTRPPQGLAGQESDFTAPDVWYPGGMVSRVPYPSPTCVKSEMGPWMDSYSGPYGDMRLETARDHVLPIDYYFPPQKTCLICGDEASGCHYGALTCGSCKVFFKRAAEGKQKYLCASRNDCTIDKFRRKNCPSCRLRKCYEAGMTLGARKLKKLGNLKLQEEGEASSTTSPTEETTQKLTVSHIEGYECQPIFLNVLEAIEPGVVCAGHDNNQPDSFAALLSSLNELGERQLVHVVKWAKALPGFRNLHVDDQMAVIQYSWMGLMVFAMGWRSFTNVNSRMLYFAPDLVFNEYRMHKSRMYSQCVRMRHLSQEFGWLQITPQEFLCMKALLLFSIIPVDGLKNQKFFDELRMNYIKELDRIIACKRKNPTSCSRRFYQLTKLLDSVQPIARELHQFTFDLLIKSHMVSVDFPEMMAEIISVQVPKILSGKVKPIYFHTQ
Chain of Progesterone receptor (Homo sapiens) (P06401 whole entry, looked up): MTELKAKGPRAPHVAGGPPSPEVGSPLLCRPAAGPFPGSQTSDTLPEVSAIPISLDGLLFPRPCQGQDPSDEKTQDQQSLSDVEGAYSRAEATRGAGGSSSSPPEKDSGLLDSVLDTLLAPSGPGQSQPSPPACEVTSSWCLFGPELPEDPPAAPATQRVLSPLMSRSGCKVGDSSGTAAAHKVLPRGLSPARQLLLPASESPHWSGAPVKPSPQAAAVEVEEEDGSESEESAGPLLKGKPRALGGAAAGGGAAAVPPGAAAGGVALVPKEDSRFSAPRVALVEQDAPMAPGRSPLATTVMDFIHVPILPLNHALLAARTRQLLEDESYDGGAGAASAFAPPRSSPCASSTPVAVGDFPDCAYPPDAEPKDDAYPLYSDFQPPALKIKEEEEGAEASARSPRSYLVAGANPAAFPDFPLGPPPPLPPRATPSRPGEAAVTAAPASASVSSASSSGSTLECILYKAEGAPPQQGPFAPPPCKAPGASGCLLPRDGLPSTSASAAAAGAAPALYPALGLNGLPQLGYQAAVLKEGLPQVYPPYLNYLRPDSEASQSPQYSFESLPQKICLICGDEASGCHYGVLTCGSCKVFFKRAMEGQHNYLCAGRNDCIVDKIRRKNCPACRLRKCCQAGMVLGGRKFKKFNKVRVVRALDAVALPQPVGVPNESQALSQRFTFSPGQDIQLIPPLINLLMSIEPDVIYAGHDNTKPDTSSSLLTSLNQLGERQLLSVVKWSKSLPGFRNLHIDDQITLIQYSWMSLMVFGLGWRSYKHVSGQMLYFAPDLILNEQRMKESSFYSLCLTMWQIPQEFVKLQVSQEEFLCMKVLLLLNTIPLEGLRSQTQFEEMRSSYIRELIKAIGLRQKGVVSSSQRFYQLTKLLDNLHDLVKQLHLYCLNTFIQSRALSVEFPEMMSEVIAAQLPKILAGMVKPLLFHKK
Chain of Estrogen receptor (Homo sapiens) (P03372 whole entry, looked up): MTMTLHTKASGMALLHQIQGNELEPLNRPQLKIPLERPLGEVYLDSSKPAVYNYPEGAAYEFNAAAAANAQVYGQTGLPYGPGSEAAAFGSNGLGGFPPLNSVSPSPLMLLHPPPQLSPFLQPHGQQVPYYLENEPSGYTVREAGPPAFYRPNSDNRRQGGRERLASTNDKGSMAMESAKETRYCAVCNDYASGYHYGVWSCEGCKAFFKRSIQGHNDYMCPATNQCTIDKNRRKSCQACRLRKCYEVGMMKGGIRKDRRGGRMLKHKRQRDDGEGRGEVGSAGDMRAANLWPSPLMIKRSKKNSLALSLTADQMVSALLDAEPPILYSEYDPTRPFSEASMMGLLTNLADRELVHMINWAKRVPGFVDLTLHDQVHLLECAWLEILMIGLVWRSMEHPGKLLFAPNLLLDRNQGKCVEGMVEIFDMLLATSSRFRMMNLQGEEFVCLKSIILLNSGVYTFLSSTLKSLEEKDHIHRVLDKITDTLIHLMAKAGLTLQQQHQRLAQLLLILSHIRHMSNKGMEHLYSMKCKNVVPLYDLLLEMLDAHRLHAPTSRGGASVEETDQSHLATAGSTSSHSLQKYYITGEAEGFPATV

As to `CC(=O)c1ccc(-c2ccccc2)cc1`, the Potency result in experiment [1], in experiment [2], in [3], in [4], in [6] and in experiment [7] was “inactive” in each case. Also, the Potency result in experiment [8], in [9], in experiment [10], in experiment [11] and in experiment [12] was “inactive” each time. Moreover, the outcome in experiment [5] and in experiment [13] was inactive.
For the compound `CCC[CH2][Sn]([CH2]CCC)([CH2]CCC)[O]C(=O)c1ccccc1`, the Potency was 0.172 µM (active) in experiment [1]; 1.72 µM (active) in experiment [2]; 1.54 µM (active) in experiment [3]; 1.93 µM (active) in [14]; 17.2 µM (active) in experiment [6]; 10.9 µM (active) in [7]. Also, the results for the Potency in experiment [9], in experiment [11] and in experiment [12] were 2.17 µM (active), 3.47 µM (active) and 2.45 µM (active), respectively. Besides, the Potency result in experiment [15] was “inactive”.
As to `CCOc1cc(C(C)(C)C)ccc1C1COC(c2c(F)cccc2F)=N1` (stereo unspecified), the Potency in experiment [1] was 2.95 µM (active); in [3] it was 18.6 µM (active); in experiment [14], 29.5 µM (active); in experiment [16], 23.4 µM (active); in experiment [9] it was 37.1 µM (active). Also, the Potency entry in experiment [2], in experiment [4], in experiment [7], in experiment [12], in experiment [17] and in experiment [18] was “inactive” each time. In experiment [13], the result was inactive.
For the compound `N#CSCSC#N`, the Potency in [1] is 2.79 µM (active) and 2.41 µM (active); in experiment [2], 70.1 µM (active) and 67.9 µM (active); in [3], 27.9 µM (active) and 27 µM (active); in [14], 55.7 µM (active) and 48.1 µM (active); in [6], 55.7 µM (active). Also, the Potency result in [4], in experiment [9], in experiment [10], in experiment [12], in [17] and in experiment [18] was “inactive” throughout. Also, the compound was called inactive in experiment [5] and in experiment [13].
Turning to `O=C1c2ccccc2C(=O)C1C(=O)C(c1ccccc1)c1ccc(Cl)cc1` (stereo unspecified), the Potency is 54.5 µM (active) in [1], 27.3 µM (active) in experiment [2], 24.3 µM (active) in experiment [3] and 19.3 µM (active) in experiment [16]. The Potency entry in experiment [4], in [15], in experiment [9] and in experiment [11] was “inactive” each time. Further, the result in experiment [5] and in experiment [13] was inactive.
On to `CCCN(CCC)c1c([N+](=O)[O-])cc(S(N)(=O)=O)cc1[N+](=O)[O-]`, for which the Potency was 4.86 µM (active) in [1]; 51.8 µM (active) in [2]; 23.1 µM (active) in experiment [3]; 54.9 µM (active) in [14]; 65.2 µM (active) in experiment [15]; 58.6 µM (active) in experiment [12]. Moreover, the outcome in [5] was inactive.
`O=[N+]([O-])c1cc(C(F)(F)F)c(Cl)c([N+](=O)[O-])c1Cl`: the Potency in experiment [1] is 4.86 µM (active); in experiment [2], 27.3 µM (active); in experiment [3] it was 27.3 µM (active); in experiment [14], 30.6 µM (active); in experiment [6], 61.1 µM (active); in [7] it was 54.5 µM (active). For the same compound, the values for the Potency in experiment [9], in experiment [11] and in experiment [12] were 54.5 µM (active), 49 µM (active) and 49 µM (active), respectively. Besides, the outcome in experiment [5] was inactive. In addition, the Potency result in experiment [17] is “inactive”.
